The values that follow come from PubChem BioAssay (NCATS).

Records with an inconclusive call do not appear. Where a call stands in place of a potency, no number is given. Unmarked numbers belong to inactive results. The source made the active and inactive calls. Calls come from the whole dose curve; as a rule, active = well fitted cell-killing curve with a large enough effect; inconclusive = small, poorly fitted or top-dose-only effect, or effect the other way; inactive = no such curve, though single readings can be large or run the other way.

The test can be described thus: Viability qHTS for spleen associated tyrosine kinase inhibitor (SYKi) naive MV4-11 cells (AID 1963823). Note: nearly all actives have a fitted effect of over 40% in size. The conditions noted are these: MV4-11 AML viability, CellTiter-Glo luminescence, 72 h; series mostly up to 45 µM. The method in brief: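 Read-out: CellTiter-Glo luminescence. Exposure: 72 hr, 37 C, 5% CO2, 95% humidity. Cells: MV4-11 without SYK inhibitor history, 500/well, qHTS format.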
Consider `CC1(C)CC[C@]2(C(=O)O)CC[C@]3(C)C(=CCC4[C@@]5(C)CC[C@H](O[C@@H]6O[C@H](C(=O)O)[C@@H](O)[C@H](O[C@@H]7O[C@H](CO)[C@H](O)[C@H](O)[C@H]7O)[C@H]6O[C@@H]6O[C@H](CO)[C@@H](O)[C@H](O)[C@H]6O)C(C)(C)C5CC[C@]43C)[C@@H]2C1` (stereo partly drawn), for which the viability (% of control) was 77.5% [at 4.97 µM]. With `CC(/C=C/C1(O)C(C)CC(O)CC1(C)C)OC1OC(CO)C(O)C(O)C1O` (stereo not drawn), the Potency result was “inactive”. The same measure, in the same setting: as for `CC(C)(O)c1ccc2c(c1)C(=O)CC1[C@](C)(CO)CCC[C@]21C` (stereo partly drawn), the entry is “inactive”. Turning to `CC1(C)CCC2(C(=O)OC3OC(CO)C(O)C(O)C3O)CCC3(C)C(=CCC4C5(C)CCC(OC6OC(C(=O)O)C(OC7OC(CO)C(O)C(O)C7O)C(OC7OC(CO)C(O)C(O)C7O)C6O)C(C)(C)C5CCC43C)C2C1` (stereo not drawn), the viability (% of control) is 77.9% [at 9.25 µM]. Regarding `CC(C)(O)/C=C1/C(=O)C(C)(C)C(=O)C(C)(C)C1(O)O[C@@H]1O[C@H](COC(=O)c2cc(O)c(O)c(O)c2)[C@@H](O)[C@H](O)[C@H]1O` (stereo partly drawn), the Potency result is “inactive”. As to `C/C=C(\C)C(=O)OCC1OC(OC2OC(COC(=O)/C(C)=C/C)C(OC3OC(CO)C(OC(=O)/C(C)=C/C)C(OC(=O)/C(C)=C/C)C3O)C(O)C2O)C(O)C(O)C1OC1OC(CO)C(OC(=O)/C(C)=C/C)C(OC(=O)/C(C)=C/C)C1O` (stereo not drawn), the viability (% of control) was 65% [at 9.25 µM]. `CC(C)(OC1OC(CO)C(O)C(O)C1O)C1CCC(O)(CO)C2CC(O)C(C)(O)C2C1` (stereo not drawn): the Potency result was “inactive”. For the compound `COc1ccc(CN2C(=O)C(=O)c3cc(S(=O)(=O)N4CCC[C@H]4COc4cccnc4)ccc32)cc1`, the Potency entry is “inactive”.
